Test results reported in publication PMC7862700, “An all-to-all approach to the identification of sequence-specific readers for epigenetic DNA modifications on cytosine”.

Columns and labels:
Assay in all cases: DAPPL (digital affinity profiling via proximity ligation, sequencing); 10 mM Tris-HCl pH 7.5, 50 mM NaCl, 1 mM DTT, 4% glycerol, room temperature, 30 min; GST-TFs on glutathione beads, 16-mer random dsDNA library, 0.1% formaldehyde crosslink after washing; high values mean tight binding
FLI1 = target: T1, FLI1 (Homo sapiens, UniProt Q01543 1-452); conditions: protein: recombinant; tags: N-terminal GST; dsDNA, one strand shown
T1 sequence: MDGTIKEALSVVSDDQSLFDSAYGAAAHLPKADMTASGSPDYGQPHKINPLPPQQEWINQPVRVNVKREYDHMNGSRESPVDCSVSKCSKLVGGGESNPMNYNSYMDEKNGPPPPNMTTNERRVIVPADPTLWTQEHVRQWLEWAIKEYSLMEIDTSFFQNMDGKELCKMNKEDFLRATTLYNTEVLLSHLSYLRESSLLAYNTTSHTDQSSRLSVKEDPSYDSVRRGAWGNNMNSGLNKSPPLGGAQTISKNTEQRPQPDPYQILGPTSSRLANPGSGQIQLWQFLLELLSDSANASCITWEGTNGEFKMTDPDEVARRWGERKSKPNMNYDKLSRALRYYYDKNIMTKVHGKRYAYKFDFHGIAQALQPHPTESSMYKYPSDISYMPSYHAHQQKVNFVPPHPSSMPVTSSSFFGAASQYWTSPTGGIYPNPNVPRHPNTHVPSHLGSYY
Procedure, shortened: (§1)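 Binding signal is given per hexamer as its read frequency for a factor divided by its frequency in the tag-only sample. GST-fused human transcription factors were expressed in yeast, captured on glutathione beads, barcoded with DNA and pooled with that sample, then incubated with 200 nmole of a 16-mer random double-stranded DNA library in Tris/NaCl/DTT/glycerol buffer for 30 min at room temperature. The pools were then washed, crosslinked, proximity-ligated, amplified by PCR and sequenced on an Illumina NextSeq500.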

ELK1 = target: T2, ELK1 (Homo sapiens, UniProt P19419 1-428); conditions: protein: recombinant; tags: N-terminal GST; dsDNA, one strand shown
T2 sequence: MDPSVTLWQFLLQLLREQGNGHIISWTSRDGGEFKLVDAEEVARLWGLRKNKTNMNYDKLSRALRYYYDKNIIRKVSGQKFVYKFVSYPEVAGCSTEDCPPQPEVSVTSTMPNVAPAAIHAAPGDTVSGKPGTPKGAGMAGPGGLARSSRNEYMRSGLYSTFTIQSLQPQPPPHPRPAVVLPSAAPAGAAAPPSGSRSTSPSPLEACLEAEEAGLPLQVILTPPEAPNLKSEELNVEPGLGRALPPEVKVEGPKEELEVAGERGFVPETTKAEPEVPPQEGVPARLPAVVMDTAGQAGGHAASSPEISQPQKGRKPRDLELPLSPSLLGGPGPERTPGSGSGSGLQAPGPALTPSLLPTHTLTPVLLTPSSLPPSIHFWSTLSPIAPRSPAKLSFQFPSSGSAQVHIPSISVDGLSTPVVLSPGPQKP
Procedure, shortened: as §1

GABPA = target: T3, GABPA (Homo sapiens, UniProt Q06546 1-454); conditions: protein: recombinant; tags: N-terminal GST; dsDNA, one strand shown
T3 sequence: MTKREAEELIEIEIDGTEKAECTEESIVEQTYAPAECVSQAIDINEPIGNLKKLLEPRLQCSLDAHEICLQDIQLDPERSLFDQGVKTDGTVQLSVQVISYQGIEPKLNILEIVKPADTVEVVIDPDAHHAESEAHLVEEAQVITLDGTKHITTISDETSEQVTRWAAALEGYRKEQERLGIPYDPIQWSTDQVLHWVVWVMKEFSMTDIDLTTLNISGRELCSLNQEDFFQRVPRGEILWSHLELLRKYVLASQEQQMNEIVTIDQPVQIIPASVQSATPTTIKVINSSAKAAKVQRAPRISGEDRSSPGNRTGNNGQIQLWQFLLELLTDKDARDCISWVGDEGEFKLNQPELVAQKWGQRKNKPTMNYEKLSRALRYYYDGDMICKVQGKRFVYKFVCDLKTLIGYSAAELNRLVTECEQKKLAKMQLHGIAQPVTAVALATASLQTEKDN
Procedure, shortened: as §1

ERG = target: T4, ERG (Homo sapiens, UniProt P11308 1-479); conditions: protein: recombinant; tags: N-terminal GST; dsDNA, one strand shown
T4 sequence: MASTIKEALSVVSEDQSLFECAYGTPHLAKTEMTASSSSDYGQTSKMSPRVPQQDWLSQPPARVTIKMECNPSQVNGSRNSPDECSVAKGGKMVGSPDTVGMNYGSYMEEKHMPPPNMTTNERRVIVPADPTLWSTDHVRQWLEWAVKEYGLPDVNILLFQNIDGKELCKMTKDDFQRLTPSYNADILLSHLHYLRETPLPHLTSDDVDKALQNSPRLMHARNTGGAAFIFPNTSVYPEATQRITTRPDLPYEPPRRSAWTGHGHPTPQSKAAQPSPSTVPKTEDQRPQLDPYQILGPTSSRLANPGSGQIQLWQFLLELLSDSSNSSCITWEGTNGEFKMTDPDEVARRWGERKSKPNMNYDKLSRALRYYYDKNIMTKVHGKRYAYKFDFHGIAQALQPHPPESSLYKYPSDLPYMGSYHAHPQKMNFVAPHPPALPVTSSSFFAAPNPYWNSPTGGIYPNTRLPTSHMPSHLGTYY
Procedure, shortened: as §1

ELF1 = ELF1 (Homo sapiens, UniProt P32519 1-619); conditions: protein: recombinant; tags: N-terminal GST; dsDNA, one strand shown
Procedure, shortened: as §1

EHF = target: T5, EHF (Homo sapiens, UniProt Q9NZC4 1-300); conditions: protein: recombinant; tags: N-terminal GST; dsDNA, one strand shown
T5 sequence: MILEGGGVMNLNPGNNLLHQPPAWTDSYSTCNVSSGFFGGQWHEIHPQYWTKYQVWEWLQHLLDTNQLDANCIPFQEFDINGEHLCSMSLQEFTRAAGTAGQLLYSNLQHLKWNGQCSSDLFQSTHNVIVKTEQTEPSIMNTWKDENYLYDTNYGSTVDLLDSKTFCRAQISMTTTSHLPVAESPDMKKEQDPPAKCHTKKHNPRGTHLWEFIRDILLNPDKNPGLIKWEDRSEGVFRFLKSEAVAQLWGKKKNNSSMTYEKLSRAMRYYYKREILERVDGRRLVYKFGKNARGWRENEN
Procedure, shortened: as §1

SPI1 = SPI1 (Homo sapiens, UniProt P17947 1-270); conditions: protein: recombinant; tags: N-terminal GST; dsDNA, one strand shown
Procedure, shortened: as §1

SPIB = SPIB (Homo sapiens, UniProt Q01892 1-262); conditions: protein: recombinant; tags: N-terminal GST; dsDNA, one strand shown
Procedure, shortened: as §1

ELK3 = target: T6, ELK3 (Homo sapiens, UniProt P41970 1-407); conditions: protein: recombinant; tags: N-terminal GST; dsDNA, one strand shown
T6 sequence: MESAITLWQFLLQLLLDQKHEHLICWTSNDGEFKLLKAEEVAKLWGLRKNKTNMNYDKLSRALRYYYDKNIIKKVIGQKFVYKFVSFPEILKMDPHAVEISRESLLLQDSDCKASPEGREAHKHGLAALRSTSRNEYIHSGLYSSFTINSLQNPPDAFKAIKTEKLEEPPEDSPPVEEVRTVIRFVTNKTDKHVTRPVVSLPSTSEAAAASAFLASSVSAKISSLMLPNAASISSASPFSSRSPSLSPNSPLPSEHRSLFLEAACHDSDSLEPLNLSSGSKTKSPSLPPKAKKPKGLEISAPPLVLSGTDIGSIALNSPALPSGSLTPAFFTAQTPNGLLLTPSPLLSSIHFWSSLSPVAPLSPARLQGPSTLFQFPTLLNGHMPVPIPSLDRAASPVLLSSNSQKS
Procedure, shortened: as §1

FEV = target: T7, FEV (Homo sapiens, UniProt Q99581 1-238); conditions: protein: recombinant; tags: N-terminal GST; dsDNA, one strand shown
T7 sequence: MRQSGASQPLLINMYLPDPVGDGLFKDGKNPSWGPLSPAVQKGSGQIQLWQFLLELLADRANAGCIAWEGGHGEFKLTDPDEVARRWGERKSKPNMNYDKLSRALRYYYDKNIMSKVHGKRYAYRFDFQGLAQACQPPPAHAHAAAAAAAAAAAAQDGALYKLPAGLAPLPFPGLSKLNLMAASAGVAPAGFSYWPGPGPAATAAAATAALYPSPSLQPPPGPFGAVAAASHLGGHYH
Procedure, shortened: as §1

ETV5 = ETV5 (Homo sapiens, UniProt P41161 1-510); conditions: protein: recombinant; tags: N-terminal GST; dsDNA, one strand shown
Procedure, shortened: as §1

HSF1 = HSF1 (Homo sapiens, UniProt Q00613 1-529); conditions: protein: recombinant; tags: N-terminal GST; chain copies: 3; dsDNA, one strand shown
Procedure, shortened: as §1

SPIC = target: T8, SPIC (Homo sapiens, UniProt Q8N5J4 1-248); conditions: protein: recombinant; tags: N-terminal GST; dsDNA, one strand shown
T8 sequence: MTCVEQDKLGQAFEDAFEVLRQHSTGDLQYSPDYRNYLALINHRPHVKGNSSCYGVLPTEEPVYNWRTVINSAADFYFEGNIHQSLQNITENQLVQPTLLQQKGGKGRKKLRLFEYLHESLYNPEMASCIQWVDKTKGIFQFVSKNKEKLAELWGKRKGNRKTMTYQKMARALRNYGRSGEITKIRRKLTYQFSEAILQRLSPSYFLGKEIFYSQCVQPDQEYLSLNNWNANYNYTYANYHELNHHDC
Procedure, shortened: as §1

ELF4 = ELF4 (Homo sapiens, UniProt Q99607 1-663); conditions: protein: recombinant; tags: N-terminal GST; dsDNA, one strand shown
Procedure, shortened: as §1

ELK4 = target: T9, ELK4 (Homo sapiens, UniProt P28324-2 1-405); conditions: protein: recombinant; tags: N-terminal GST; dsDNA, one strand shown
T9 sequence: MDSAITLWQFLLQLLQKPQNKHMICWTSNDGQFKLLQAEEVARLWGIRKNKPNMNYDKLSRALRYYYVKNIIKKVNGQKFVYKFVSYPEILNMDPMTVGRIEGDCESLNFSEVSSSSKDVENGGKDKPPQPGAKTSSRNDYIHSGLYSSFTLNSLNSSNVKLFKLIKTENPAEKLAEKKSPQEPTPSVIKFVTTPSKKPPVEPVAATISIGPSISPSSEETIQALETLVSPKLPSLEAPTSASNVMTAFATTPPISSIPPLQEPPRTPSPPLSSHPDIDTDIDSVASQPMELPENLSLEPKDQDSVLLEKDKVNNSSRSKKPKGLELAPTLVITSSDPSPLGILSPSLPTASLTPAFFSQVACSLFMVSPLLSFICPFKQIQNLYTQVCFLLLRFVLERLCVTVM
Procedure, shortened: as §1

ETV2 = target: T10, ETV2 (Homo sapiens, UniProt O00321 1-342); conditions: protein: recombinant; tags: N-terminal GST; dsDNA, one strand shown
T10 sequence: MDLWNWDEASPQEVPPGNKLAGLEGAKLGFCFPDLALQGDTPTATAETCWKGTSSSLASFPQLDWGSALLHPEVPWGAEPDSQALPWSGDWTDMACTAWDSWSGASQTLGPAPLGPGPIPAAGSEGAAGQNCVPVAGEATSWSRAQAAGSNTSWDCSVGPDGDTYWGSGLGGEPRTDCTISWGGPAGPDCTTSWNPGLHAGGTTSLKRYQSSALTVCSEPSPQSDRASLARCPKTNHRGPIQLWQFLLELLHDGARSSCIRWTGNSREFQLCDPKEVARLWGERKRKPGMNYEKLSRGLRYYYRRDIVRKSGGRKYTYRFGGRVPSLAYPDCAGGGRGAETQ
Procedure, shortened: as §1

ELF3 = target: T11, ELF3 (Homo sapiens, UniProt P78545 1-371); conditions: protein: recombinant; tags: N-terminal GST; dsDNA, one strand shown
T11 sequence: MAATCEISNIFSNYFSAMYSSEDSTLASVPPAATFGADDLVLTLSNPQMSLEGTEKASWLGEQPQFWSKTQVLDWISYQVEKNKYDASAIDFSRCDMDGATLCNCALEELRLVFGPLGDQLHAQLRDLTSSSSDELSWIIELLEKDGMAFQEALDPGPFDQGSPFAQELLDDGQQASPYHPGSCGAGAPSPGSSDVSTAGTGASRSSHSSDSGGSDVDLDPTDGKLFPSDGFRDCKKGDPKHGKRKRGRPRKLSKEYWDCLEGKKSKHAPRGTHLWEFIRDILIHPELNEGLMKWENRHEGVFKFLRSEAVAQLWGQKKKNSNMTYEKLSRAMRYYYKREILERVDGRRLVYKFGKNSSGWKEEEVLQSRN
Procedure, shortened: as §1

CRX = CRX (Homo sapiens, UniProt O43186 1-299); conditions: protein: recombinant; tags: N-terminal GST; dsDNA, one strand shown
Procedure, shortened: as §1

ETV1 = ETV1 (Homo sapiens, UniProt P50549 1-477); conditions: protein: recombinant; tags: N-terminal GST; dsDNA, one strand shown
Procedure, shortened: as §1

Sequence of SPIB (Q01892 whole entry): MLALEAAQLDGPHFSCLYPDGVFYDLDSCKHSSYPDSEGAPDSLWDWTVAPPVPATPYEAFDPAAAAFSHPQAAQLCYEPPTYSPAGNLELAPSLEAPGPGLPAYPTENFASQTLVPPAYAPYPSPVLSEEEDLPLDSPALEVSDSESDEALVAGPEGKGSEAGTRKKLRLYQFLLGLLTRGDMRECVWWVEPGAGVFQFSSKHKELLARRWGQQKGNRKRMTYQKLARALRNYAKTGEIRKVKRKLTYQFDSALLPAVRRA
Sequence of ETV1 (P50549 whole entry): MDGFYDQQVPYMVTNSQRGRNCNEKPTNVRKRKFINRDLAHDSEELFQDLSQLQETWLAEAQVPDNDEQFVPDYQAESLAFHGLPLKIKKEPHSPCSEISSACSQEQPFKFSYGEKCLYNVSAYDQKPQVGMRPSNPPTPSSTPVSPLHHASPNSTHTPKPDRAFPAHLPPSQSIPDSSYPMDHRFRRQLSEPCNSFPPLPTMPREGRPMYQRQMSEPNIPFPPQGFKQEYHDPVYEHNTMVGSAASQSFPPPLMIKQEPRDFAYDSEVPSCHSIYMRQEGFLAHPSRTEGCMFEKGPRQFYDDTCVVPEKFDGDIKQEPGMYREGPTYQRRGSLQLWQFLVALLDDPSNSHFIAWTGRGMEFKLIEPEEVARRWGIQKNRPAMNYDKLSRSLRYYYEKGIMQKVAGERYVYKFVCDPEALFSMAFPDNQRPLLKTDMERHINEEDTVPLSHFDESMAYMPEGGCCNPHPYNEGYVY
Sequence of ELF1 (P32519 whole entry): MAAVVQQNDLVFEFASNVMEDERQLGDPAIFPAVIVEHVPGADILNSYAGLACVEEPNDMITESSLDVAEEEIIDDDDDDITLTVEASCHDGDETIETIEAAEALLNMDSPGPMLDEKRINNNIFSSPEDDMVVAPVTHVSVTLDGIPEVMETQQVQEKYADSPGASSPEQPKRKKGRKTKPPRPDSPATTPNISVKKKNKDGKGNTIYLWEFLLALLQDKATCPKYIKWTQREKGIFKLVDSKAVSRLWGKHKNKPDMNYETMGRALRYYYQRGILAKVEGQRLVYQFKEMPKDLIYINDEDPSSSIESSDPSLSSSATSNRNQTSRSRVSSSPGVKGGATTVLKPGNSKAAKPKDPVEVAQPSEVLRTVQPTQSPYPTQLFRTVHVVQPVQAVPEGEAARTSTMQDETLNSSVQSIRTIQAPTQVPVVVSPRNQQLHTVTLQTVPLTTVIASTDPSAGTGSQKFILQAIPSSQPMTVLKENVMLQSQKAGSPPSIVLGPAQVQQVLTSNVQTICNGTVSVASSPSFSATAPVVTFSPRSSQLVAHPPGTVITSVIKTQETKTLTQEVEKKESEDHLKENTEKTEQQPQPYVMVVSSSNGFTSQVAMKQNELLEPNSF
Sequence of ETV5 (P41161 whole entry): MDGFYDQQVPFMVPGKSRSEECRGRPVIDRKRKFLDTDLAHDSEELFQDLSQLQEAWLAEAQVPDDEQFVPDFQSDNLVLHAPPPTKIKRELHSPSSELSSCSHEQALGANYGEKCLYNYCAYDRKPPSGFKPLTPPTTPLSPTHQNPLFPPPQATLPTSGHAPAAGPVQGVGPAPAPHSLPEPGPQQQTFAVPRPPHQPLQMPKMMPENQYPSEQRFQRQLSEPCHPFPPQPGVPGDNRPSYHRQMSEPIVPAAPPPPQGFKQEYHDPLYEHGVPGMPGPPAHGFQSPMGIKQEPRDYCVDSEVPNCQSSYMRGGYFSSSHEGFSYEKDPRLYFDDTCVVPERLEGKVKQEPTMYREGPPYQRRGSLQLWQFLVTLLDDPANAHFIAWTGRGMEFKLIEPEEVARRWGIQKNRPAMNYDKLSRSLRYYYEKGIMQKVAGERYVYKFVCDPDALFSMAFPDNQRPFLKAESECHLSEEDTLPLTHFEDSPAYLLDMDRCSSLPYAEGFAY
Sequence of CRX (O43186 whole entry): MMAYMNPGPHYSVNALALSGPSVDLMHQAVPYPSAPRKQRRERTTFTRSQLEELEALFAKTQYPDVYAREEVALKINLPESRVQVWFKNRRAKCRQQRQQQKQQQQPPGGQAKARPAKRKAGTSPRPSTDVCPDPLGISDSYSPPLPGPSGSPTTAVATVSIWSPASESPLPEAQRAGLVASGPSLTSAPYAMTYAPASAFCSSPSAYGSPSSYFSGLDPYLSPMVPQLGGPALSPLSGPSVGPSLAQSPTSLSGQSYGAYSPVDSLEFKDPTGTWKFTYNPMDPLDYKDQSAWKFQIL
Sequence of ELF4 (Q99607 whole entry): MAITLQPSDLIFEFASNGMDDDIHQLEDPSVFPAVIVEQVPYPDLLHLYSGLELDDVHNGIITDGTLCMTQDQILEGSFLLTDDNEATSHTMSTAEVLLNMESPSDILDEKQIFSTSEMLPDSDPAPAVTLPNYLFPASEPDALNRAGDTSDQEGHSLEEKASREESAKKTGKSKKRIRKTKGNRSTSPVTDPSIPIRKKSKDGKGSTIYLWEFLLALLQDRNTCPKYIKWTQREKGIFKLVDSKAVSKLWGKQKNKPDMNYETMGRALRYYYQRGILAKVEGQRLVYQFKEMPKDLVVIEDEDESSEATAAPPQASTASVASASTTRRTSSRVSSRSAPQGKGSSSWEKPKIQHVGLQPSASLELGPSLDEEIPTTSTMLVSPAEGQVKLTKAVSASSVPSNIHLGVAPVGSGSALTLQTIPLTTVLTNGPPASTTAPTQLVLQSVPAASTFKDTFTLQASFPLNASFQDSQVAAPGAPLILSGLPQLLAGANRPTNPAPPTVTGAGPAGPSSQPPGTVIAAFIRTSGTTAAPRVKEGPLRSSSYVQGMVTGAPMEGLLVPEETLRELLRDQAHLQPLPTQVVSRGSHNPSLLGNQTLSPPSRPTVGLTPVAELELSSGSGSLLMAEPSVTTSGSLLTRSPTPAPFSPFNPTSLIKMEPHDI
Sequence of HSF1 (Q00613 whole entry): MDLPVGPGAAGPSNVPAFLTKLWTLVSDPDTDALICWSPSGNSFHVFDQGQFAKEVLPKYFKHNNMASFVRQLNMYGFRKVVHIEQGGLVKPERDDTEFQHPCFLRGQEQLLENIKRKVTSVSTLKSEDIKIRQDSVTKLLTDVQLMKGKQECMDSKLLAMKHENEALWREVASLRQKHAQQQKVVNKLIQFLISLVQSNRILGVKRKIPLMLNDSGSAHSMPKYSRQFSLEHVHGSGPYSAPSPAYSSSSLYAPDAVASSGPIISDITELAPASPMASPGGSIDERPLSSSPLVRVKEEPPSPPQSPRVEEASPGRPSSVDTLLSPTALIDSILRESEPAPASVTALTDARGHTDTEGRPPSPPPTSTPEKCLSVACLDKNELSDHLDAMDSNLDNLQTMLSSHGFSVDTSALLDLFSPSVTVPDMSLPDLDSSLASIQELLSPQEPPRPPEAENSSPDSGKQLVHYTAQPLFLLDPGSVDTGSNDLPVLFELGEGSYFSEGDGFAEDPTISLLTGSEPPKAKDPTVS

Sequence: AGCTTC
- binding signal (FLI1): 1.64 fold enrichment (6-mer frequency, TF over GST control)
- binding signal (ELK1): 1.86 fold enrichment (6-mer frequency, TF over GST control)
- binding signal (GABPA): 1.71 fold enrichment (6-mer frequency, TF over GST control)
- binding signal (ERG): 1.83 fold enrichment (6-mer frequency, TF over GST control)
- binding signal (ELF1): 1.66 fold enrichment (6-mer frequency, TF over GST control)
- binding signal (EHF): 1.83 fold enrichment (6-mer frequency, TF over GST control)
- binding signal (SPI1): 1.74 fold enrichment (6-mer frequency, TF over GST control)
- binding signal (SPIB): 1.78 fold enrichment (6-mer frequency, TF over GST control)
- binding signal (ELK3): 2.06 fold enrichment (6-mer frequency, TF over GST control)
- binding signal (FEV): 1.84 fold enrichment (6-mer frequency, TF over GST control)
- binding signal (ETV5): 1.85 fold enrichment (6-mer frequency, TF over GST control)
- binding signal (HSF1): 1.93 fold enrichment (6-mer frequency, TF over GST control)
- binding signal (SPIC): 1.75 fold enrichment (6-mer frequency, TF over GST control)
- binding signal (ELF4): 1.67 fold enrichment (6-mer frequency, TF over GST control)
- binding signal (ELK4): 1.64 fold enrichment (6-mer frequency, TF over GST control)
- binding signal (ETV2): 1.74 fold enrichment (6-mer frequency, TF over GST control)
- binding signal (ELF3): 1.58 fold enrichment (6-mer frequency, TF over GST control)
- binding signal (CRX): 1.62 fold enrichment (6-mer frequency, TF over GST control)
- binding signal (ETV1): 1.62 fold enrichment (6-mer frequency, TF over GST control)
